# Read-outs that look alike come from different tables or passages of the source.
# Experiments:
# [1] = tested on: RET; conditions: read-out: apparent Kd, n = 1
# [2] = tested on: RPS6KA4; conditions: read-out: apparent Kd, n = 1
# [3] = compound concentrations:100 nM and 1000 nM (sheet 'Lestaurtinib' of Supplementary Table 1),run:Lestaurtinib_02473_R3,Plate:MR010
# [4] = compound concentrations:100 nM and 1000 nM (sheet 'Lestaurtinib' of Supplementary Table 1),run:Lestaurtinib_02482_R3,Plate:MR011
# [5] = compound concentrations:100 nM and 1000 nM (sheet 'Lestaurtinib' of Supplementary Table 1),run:Lestaurtinib_02487_R2,Plate:MR012
# [6] = compound concentrations:100 nM and 1000 nM (sheet 'Lestaurtinib' of Supplementary Table 1),run:Lestaurtinib_02487_R3,Plate:MR012
# [7] = compound concentrations:100 nM and 1000 nM (sheet 'Lestaurtinib' of Supplementary Table 1),run:Lestaurtinib_02496_R1,Plate:MR013
# [8] = compound concentrations:100 nM and 1000 nM (sheet 'Lestaurtinib' of Supplementary Table 1),run:Lestaurtinib_02566_R1,Plate:MR014
# [9] = compound concentrations:100 nM and 1000 nM (sheet 'Lestaurtinib' of Supplementary Table 1),run:Lestaurtinib_02577_R1,Plate:MR016
# [10] = compound concentrations:100 nM and 1000 nM (sheet 'Lestaurtinib' of Supplementary Table 1),run:Lestaurtinib_02584_R3,Plate:MR017
# [11] = compound concentrations:100 nM and 1000 nM (sheet 'Lestaurtinib' of Supplementary Table 1),run:Lestaurtinib_02601_R2,Plate:MR018
# [12] = compound concentrations:100 nM and 1000 nM (sheet 'Lestaurtinib' of Supplementary Table 1),run:Lestaurtinib_02624_R1,Plate:MR020
# [13] = compound concentrations:100 nM and 1000 nM (sheet 'Lestaurtinib' of Supplementary Table 1),run:Lestaurtinib_02724_R1,Plate:MR021
substance,measurement,setting,value
Lestaurtinib,potency estimated from few doses,[1]; [3],60 nM
same,potency estimated from few doses,"[1]; compound concentrations:100 nM and 1000 nM (sheet 'Lestaurtinib' of Supplementary Table 1),run:Lestaurtinib_02482_R1,Plate:MR011",239 nM
same,potency estimated from few doses,[1]; [4],209 nM
same,potency estimated from few doses,[1]; [5],140 nM
same,potency estimated from few doses,[1]; [6],213 nM
same,potency estimated from few doses,[1]; [7],219 nM
same,potency estimated from few doses,"[1]; compound concentrations:100 nM and 1000 nM (sheet 'Lestaurtinib' of Supplementary Table 1),run:Lestaurtinib_02496_R3,Plate:MR013",141 nM
same,potency estimated from few doses,[1]; [8],277 nM
same,potency estimated from few doses,"[1]; compound concentrations:100 nM and 1000 nM (sheet 'Lestaurtinib' of Supplementary Table 1),run:Lestaurtinib_02566_R3,Plate:MR014",244 nM
same,potency estimated from few doses,"[1]; compound concentrations:100 nM and 1000 nM (sheet 'Lestaurtinib' of Supplementary Table 1),run:Lestaurtinib_02572_R3,Plate:MR015",307 nM
same,potency estimated from few doses,[1]; [9],242 nM
same,potency estimated from few doses,"[1]; compound concentrations:100 nM and 1000 nM (sheet 'Lestaurtinib' of Supplementary Table 1),run:Lestaurtinib_02577_R2,Plate:MR016",142 nM
same,potency estimated from few doses,"[1]; compound concentrations:100 nM and 1000 nM (sheet 'Lestaurtinib' of Supplementary Table 1),run:Lestaurtinib_02577_R3,Plate:MR016",218 nM
same,potency estimated from few doses,[1]; [10],142 nM
same,potency estimated from few doses,[1]; [11],235 nM
same,potency estimated from few doses,"[1]; compound concentrations:100 nM and 1000 nM (sheet 'Lestaurtinib' of Supplementary Table 1),run:Lestaurtinib_02601_R3,Plate:MR018",62.4 nM
same,potency estimated from few doses,"[1]; compound concentrations:100 nM and 1000 nM (sheet 'Lestaurtinib' of Supplementary Table 1),run:Lestaurtinib_02606_R1,Plate:MR019",211 nM
same,potency estimated from few doses,[1]; [12],141 nM
same,potency estimated from few doses,"[1]; compound concentrations:100 nM and 1000 nM (sheet 'Lestaurtinib' of Supplementary Table 1),run:Lestaurtinib_02624_R3,Plate:MR020",229 nM
same,potency estimated from few doses,[1]; [13],275 nM
same,potency estimated from few doses,"[1]; compound concentrations:100 nM and 1000 nM (sheet 'Lestaurtinib' of Supplementary Table 1),run:Lestaurtinib_02724_R2,Plate:MR021",268 nM
same,potency estimated from few doses,"[1]; compound concentrations:100 nM and 1000 nM (sheet 'Lestaurtinib' of Supplementary Table 1),run:Lestaurtinib_02724_R3,Plate:MR021",153 nM
same,potency estimated from few doses,"[1]; compound concentrations:100 nM and 1000 nM (sheet 'Lestaurtinib' of Supplementary Table 1),run:Lestaurtinib_02741_R1,Plate:MR023",279 nM
same,potency estimated from few doses,"[1]; compound concentrations:100 nM and 1000 nM (sheet 'Lestaurtinib' of Supplementary Table 1),run:Lestaurtinib_02741_R2,Plate:MR023",279 nM
same,potency estimated from few doses,"[1]; compound concentrations:100 nM and 1000 nM (sheet 'Lestaurtinib' of Supplementary Table 1),run:Lestaurtinib_02741_R3,Plate:MR023",315 nM
same,potency estimated from few doses,"[1]; compound concentrations:100 nM and 1000 nM (sheet 'Lestaurtinib' of Supplementary Table 1),run:Lestaurtinib_02748_R1,Plate:MR024",135 nM
same,potency estimated from few doses,"[1]; compound concentrations:100 nM and 1000 nM (sheet 'Lestaurtinib' of Supplementary Table 1),run:Lestaurtinib_02748_R2,Plate:MR024",269 nM
same,potency estimated from few doses,"[1]; compound concentrations:100 nM and 1000 nM (sheet 'Lestaurtinib' of Supplementary Table 1),run:Lestaurtinib_02765_R1,Plate:MR026",320 nM
same,potency estimated from few doses,"[1]; compound concentrations:100 nM and 1000 nM (sheet 'Lestaurtinib' of Supplementary Table 1),run:Lestaurtinib_02765_R3,Plate:MR026",323 nM
same,potency estimated from few doses,"[1]; compound concentrations:100 nM and 1000 nM (sheet 'Lestaurtinib' of Supplementary Table 1),run:Lestaurtinib_02766_R3,Plate:MR027",258 nM
same,potency estimated from few doses,"[1]; compound concentrations:100 nM and 1000 nM (sheet 'Lestaurtinib' of Supplementary Table 1),run:Lestaurtinib_02768_R3,Plate:MR028",135 nM
same,potency estimated from few doses,"[1]; compound concentrations:100 nM and 1000 nM (sheet 'Lestaurtinib' of Supplementary Table 1),run:Lestaurtinib_02795_R2,Plate:MR022",286 nM
same,potency estimated from few doses,"[1]; compound concentrations:100 nM and 1000 nM (sheet 'Lestaurtinib' of Supplementary Table 1),run:Lestaurtinib_02795_R3,Plate:MR022",300 nM
same,potency estimated from few doses,"[1]; compound concentrations:100 nM and 1000 nM (sheet 'Lestaurtinib' of Supplementary Table 1),run:Lestaurtinib_02802_R1,Plate:MR029",137 nM
same,potency estimated from few doses,"[1]; compound concentrations:100 nM and 1000 nM (sheet 'Lestaurtinib' of Supplementary Table 1),run:Lestaurtinib_02802_R3,Plate:MR029",34.2 nM
same,potency estimated from few doses,"[1]; compound concentrations:100 nM and 1000 nM (sheet 'Lestaurtinib' of Supplementary Table 1),run:Lestaurtinib_03252_R1,Plate:MR032",253 nM
same,potency estimated from few doses,"[1]; compound concentrations:100 nM and 1000 nM (sheet 'Lestaurtinib' of Supplementary Table 1),run:Lestaurtinib_03260_R3,Plate:MR033",277 nM
same,potency estimated from few doses,"[2]; compound concentrations:100 nM and 1000 nM (sheet 'Lestaurtinib' of Supplementary Table 1),run:Lestaurtinib_02339_R2,Plate:MR001",873 nM
same,potency estimated from few doses,"[2]; compound concentrations:100 nM and 1000 nM (sheet 'Lestaurtinib' of Supplementary Table 1),run:Lestaurtinib_02339_R3,Plate:MR001",1210 nM
same,potency estimated from few doses,"[2]; compound concentrations:100 nM and 1000 nM (sheet 'Lestaurtinib' of Supplementary Table 1),run:Lestaurtinib_02364_R2,Plate:MR002",886 nM
same,potency estimated from few doses,"[2]; compound concentrations:100 nM and 1000 nM (sheet 'Lestaurtinib' of Supplementary Table 1),run:Lestaurtinib_02367_R1,Plate:MR003",1240 nM
same,potency estimated from few doses,"[2]; compound concentrations:100 nM and 1000 nM (sheet 'Lestaurtinib' of Supplementary Table 1),run:Lestaurtinib_02367_R2,Plate:MR003",1330 nM
same,potency estimated from few doses,"[2]; compound concentrations:100 nM and 1000 nM (sheet 'Lestaurtinib' of Supplementary Table 1),run:Lestaurtinib_02367_R3,Plate:MR003",989 nM
same,potency estimated from few doses,"[2]; compound concentrations:100 nM and 1000 nM (sheet 'Lestaurtinib' of Supplementary Table 1),run:Lestaurtinib_02381_R1,Plate:MR004",884 nM
same,potency estimated from few doses,"[2]; compound concentrations:100 nM and 1000 nM (sheet 'Lestaurtinib' of Supplementary Table 1),run:Lestaurtinib_02407_R1,Plate:MR005",1340 nM
same,potency estimated from few doses,"[2]; compound concentrations:100 nM and 1000 nM (sheet 'Lestaurtinib' of Supplementary Table 1),run:Lestaurtinib_02407_R2,Plate:MR005",1630 nM
same,potency estimated from few doses,"[2]; compound concentrations:100 nM and 1000 nM (sheet 'Lestaurtinib' of Supplementary Table 1),run:Lestaurtinib_02422_R1,Plate:MR006",975 nM
same,potency estimated from few doses,"[2]; compound concentrations:100 nM and 1000 nM (sheet 'Lestaurtinib' of Supplementary Table 1),run:Lestaurtinib_02437_R1,Plate:MR007",1320 nM
same,potency estimated from few doses,"[2]; compound concentrations:100 nM and 1000 nM (sheet 'Lestaurtinib' of Supplementary Table 1),run:Lestaurtinib_02438_R1,Plate:MR008",769 nM
same,potency estimated from few doses,"[2]; compound concentrations:100 nM and 1000 nM (sheet 'Lestaurtinib' of Supplementary Table 1),run:Lestaurtinib_02438_R3,Plate:MR008",1350 nM
same,potency estimated from few doses,"[2]; compound concentrations:100 nM and 1000 nM (sheet 'Lestaurtinib' of Supplementary Table 1),run:Lestaurtinib_02443_R1,Plate:MR009",864 nM
same,potency estimated from few doses,[2]; [3],1240 nM
same,potency estimated from few doses,"[2]; compound concentrations:100 nM and 1000 nM (sheet 'Lestaurtinib' of Supplementary Table 1),run:Lestaurtinib_02482_R2,Plate:MR011",1340 nM
same,potency estimated from few doses,[2]; [4],924 nM
same,potency estimated from few doses,"[2]; compound concentrations:100 nM and 1000 nM (sheet 'Lestaurtinib' of Supplementary Table 1),run:Lestaurtinib_02487_R1,Plate:MR012",680 nM
same,potency estimated from few doses,[2]; [5],745 nM
same,potency estimated from few doses,[2]; [6],950 nM
same,potency estimated from few doses,[2]; [7],877 nM
same,potency estimated from few doses,"[2]; compound concentrations:100 nM and 1000 nM (sheet 'Lestaurtinib' of Supplementary Table 1),run:Lestaurtinib_02496_R2,Plate:MR013",822 nM
same,potency estimated from few doses,[2]; [8],1360 nM
same,potency estimated from few doses,"[2]; compound concentrations:100 nM and 1000 nM (sheet 'Lestaurtinib' of Supplementary Table 1),run:Lestaurtinib_02566_R2,Plate:MR014",971 nM
same,potency estimated from few doses,"[2]; compound concentrations:100 nM and 1000 nM (sheet 'Lestaurtinib' of Supplementary Table 1),run:Lestaurtinib_02572_R2,Plate:MR015",1240 nM
same,potency estimated from few doses,[2]; [9],1370 nM
same,potency estimated from few doses,[2]; [10],1210 nM
same,potency estimated from few doses,[2]; [11],1330 nM
same,potency estimated from few doses,"[2]; compound concentrations:100 nM and 1000 nM (sheet 'Lestaurtinib' of Supplementary Table 1),run:Lestaurtinib_02606_R2,Plate:MR019",1310 nM
same,potency estimated from few doses,"[2]; compound concentrations:100 nM and 1000 nM (sheet 'Lestaurtinib' of Supplementary Table 1),run:Lestaurtinib_02606_R3,Plate:MR019",1340 nM
same,potency estimated from few doses,[2]; [12],1570 nM
same,potency estimated from few doses,"[2]; compound concentrations:100 nM and 1000 nM (sheet 'Lestaurtinib' of Supplementary Table 1),run:Lestaurtinib_02624_R2,Plate:MR020",952 nM
same,potency estimated from few doses,[2]; [13],1570 nM

# — publication PMC11062922 (Nature Chemical Biology, 2023)
